About 83,000 compounds went through this panel and 20% of them were active in at least one assay; those are over-represented in the sample as a whole.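 Treatment: one concentration, 48 hours, 96-well format. Scoring: percent growth, with anything below 10 considered active.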 Active and inactive are the calls of the source.
How the values were obtained:
Test in all cases: NCI-60 one-dose screen, 48 h (100 = growth as untreated, 0 = no growth, -100 = all killed)
Settings in all cases: 10 µM unless noted
EKVX NSCLC = tested on: EKVX NSCLC
SN12C renal = tested on: SN12C renal
UO-31 renal = tested on: UO-31 renal
TK-10 renal = tested on: TK-10 renal
ACHN renal = tested on: ACHN renal
CAKI-1 renal = tested on: CAKI-1 renal
A498 renal = tested on: A498 renal
CCRF-CEM leukemia = tested on: CCRF-CEM leukemia
MOLT-4 leukemia = tested on: MOLT-4 leukemia
SR leukemia = tested on: SR leukemia
RPMI-8226 leukemia = tested on: RPMI-8226 leukemia
OVCAR-8 ovarian = tested on: OVCAR-8 ovarian
OVCAR-5 ovarian = tested on: OVCAR-5 ovarian
OVCAR-4 ovarian = tested on: OVCAR-4 ovarian
SK-OV-3 ovarian = tested on: SK-OV-3 ovarian
IGROV1 ovarian = tested on: IGROV1 ovarian
OVCAR-3 ovarian = tested on: OVCAR-3 ovarian
HS 578T breast = tested on: HS 578T breast
NCI/ADR-RES ovarian = tested on: NCI/ADR-RES ovarian
T-47D breast = tested on: T-47D breast

Measured: growth

COc1cc(Oc2cc(-c3cccnc3)ccc2NC(=O)Nc2ccc(F)cc2F)cc(OC)c1OC
inactive: EKVX NSCLC 90.4% | SN12C renal 102% | UO-31 renal 76.8% | TK-10 renal 116% | ACHN renal 121% | CAKI-1 renal 94.3% | A498 renal 89.9% | CCRF-CEM leukemia 97.3% | MOLT-4 leukemia 84.9% | SR leukemia 97.4% | RPMI-8226 leukemia 93.6% | OVCAR-8 ovarian 92.8% | OVCAR-5 ovarian 117% | OVCAR-4 ovarian 113% | SK-OV-3 ovarian 89.1% | IGROV1 ovarian 116% | OVCAR-3 ovarian 102% | HS 578T breast 99.9% | NCI/ADR-RES ovarian 95.2% | T-47D breast 71.5%

COc1ccc2c(c1)C(=O)c1c-2c(OCCCN(C)C)nc2cc(Br)ccc12
inactive: EKVX NSCLC 61.8% | SN12C renal 62.2% | TK-10 renal 76.7% | CAKI-1 renal 69.6% | A498 renal 76.3% | MOLT-4 leukemia 21.1% | RPMI-8226 leukemia 73.4% | OVCAR-4 ovarian 88.6% | SK-OV-3 ovarian 81.3% | IGROV1 ovarian 71.3% | OVCAR-3 ovarian 89.1% | HS 578T breast 81.4% | NCI/ADR-RES ovarian 65.6% | T-47D breast 84%
active: UO-31 renal -34.7% | ACHN renal 3.65% | CCRF-CEM leukemia -27.6% | SR leukemia -21.3% | OVCAR-8 ovarian 3.85% | OVCAR-5 ovarian -46%

O=C(CCc1nnc(SCc2ccccc2)s1)c1nc2ccccc2[nH]1
inactive: EKVX NSCLC 93.8% | SN12C renal 92.7% | UO-31 renal 74.3% | TK-10 renal 95.8% | ACHN renal 94.4% | CAKI-1 renal 90.7% | A498 renal 72.7% | CCRF-CEM leukemia 68.1% | MOLT-4 leukemia 70.1% | SR leukemia 74.4% | RPMI-8226 leukemia 82.9% | OVCAR-8 ovarian 98.7% | OVCAR-5 ovarian 99.2% | OVCAR-4 ovarian 85.7% | SK-OV-3 ovarian 103% | IGROV1 ovarian 103% | OVCAR-3 ovarian 106% | HS 578T breast 106% | NCI/ADR-RES ovarian 87.1% | T-47D breast 95%

COc1ccc(-c2cc(C(=O)Nc3nc4cc(C)c(C)cc4s3)nc3cc(-c4ccccc4)nn23)cc1OC
inactive: EKVX NSCLC 107% | SN12C renal 107% | UO-31 renal 103% | TK-10 renal 125% | ACHN renal 106% | CAKI-1 renal 91.3% | A498 renal 129% | CCRF-CEM leukemia 84.2% | MOLT-4 leukemia 98.7% | SR leukemia 62.8% | RPMI-8226 leukemia 88% | OVCAR-8 ovarian 110% | OVCAR-5 ovarian 111% | OVCAR-4 ovarian 106% | SK-OV-3 ovarian 105% | IGROV1 ovarian 122% | OVCAR-3 ovarian 138% | HS 578T breast 111% | NCI/ADR-RES ovarian 102% | T-47D breast 103%

O=C1Nc2ccc(F)cc2/C1=C/c1nc(-c2ccc(F)cc2)n2ccccc12
inactive: EKVX NSCLC 104% | SN12C renal 98.9% | UO-31 renal 93.4% | TK-10 renal 120% | ACHN renal 94% | CAKI-1 renal 101% | CCRF-CEM leukemia 103% | MOLT-4 leukemia 103% | SR leukemia 52.9% | RPMI-8226 leukemia 117% | OVCAR-8 ovarian 97.7% | OVCAR-5 ovarian 94.7% | OVCAR-4 ovarian 96.3% | SK-OV-3 ovarian 108% | IGROV1 ovarian 97.8% | OVCAR-3 ovarian 112% | HS 578T breast 100% | NCI/ADR-RES ovarian 112% | T-47D breast 96.6%
active: A498 renal -13.9%

O=C1C(=O)c2ccc(Br)cc2-c2cc(Br)ccc21
active: MOLT-4 leukemia -31.4% | SR leukemia 4.99% | OVCAR-8 ovarian -1.14% | OVCAR-4 ovarian -99% | OVCAR-3 ovarian -48.6% | NCI/ADR-RES ovarian -29.2%
inactive: EKVX NSCLC 99.8% | SN12C renal 34.1% | UO-31 renal 48.4% | TK-10 renal 114% | ACHN renal 39% | CAKI-1 renal 58.1% | A498 renal 115% | CCRF-CEM leukemia 10.1% | RPMI-8226 leukemia 25.9% | OVCAR-5 ovarian 113% | SK-OV-3 ovarian 81% | IGROV1 ovarian 68.7% | HS 578T breast 86.4% | T-47D breast 20%

COC(=O)[C@]12CC[C@@H](C)[C@H](C)[C@@H]1C1=CC[C@@H]3[C@@]4(C)C=C(O)C(=O)[C@@]5(C)COC(=C54)C[C@@]3(C)[C@]1(C)CC2
active: EKVX NSCLC -56.7% | SN12C renal -29.9% | UO-31 renal -50.2% | TK-10 renal -62.3% | ACHN renal -71.7% | CAKI-1 renal -45.7% | A498 renal -78% | CCRF-CEM leukemia -60.8% | MOLT-4 leukemia -72.1% | SR leukemia -68.2% | RPMI-8226 leukemia -56.5% | OVCAR-8 ovarian -20.5% | OVCAR-5 ovarian -26.9% | OVCAR-4 ovarian -39.1% | SK-OV-3 ovarian -20.8% | IGROV1 ovarian -23.5% | OVCAR-3 ovarian -92% | HS 578T breast -18.8% | NCI/ADR-RES ovarian -42.8% | T-47D breast -25.8%

C[n+]1c2ccccc2c(Nc2ccc(N3CCCCC3)cc2)c2[nH]c3ccccc3c21
active: EKVX NSCLC -56.1% | SN12C renal -82.7% | UO-31 renal -97.5% | TK-10 renal -79.4% | ACHN renal -96.2% | CAKI-1 renal -96.8% | A498 renal -88.3% | CCRF-CEM leukemia -49.3% | MOLT-4 leukemia -63.4% | SR leukemia -70.1% | RPMI-8226 leukemia -72.4% | OVCAR-8 ovarian -87.4% | OVCAR-5 ovarian -86.2% | OVCAR-4 ovarian -35.3% | SK-OV-3 ovarian -75.8% | IGROV1 ovarian -97% | OVCAR-3 ovarian -95.7% | HS 578T breast -69.5% | NCI/ADR-RES ovarian -61.8% | T-47D breast -55.7%

Cc1ccc(C(C)C)cc1NC(=O)Nc1ccc([N+](=O)[O-])cc1
active: UO-31 renal -0.838% | ACHN renal 7.86% | A498 renal 7.54% | CCRF-CEM leukemia -14.5% | MOLT-4 leukemia -23% | SR leukemia 3.13% | RPMI-8226 leukemia -61.9% | SK-OV-3 ovarian 7.01% | IGROV1 ovarian 6.68% | OVCAR-3 ovarian -21.9% | NCI/ADR-RES ovarian -10.7% | T-47D breast 0.428%
inactive: EKVX NSCLC 15.6% | SN12C renal 10.9% | TK-10 renal 16.8% | CAKI-1 renal 10.5% | OVCAR-8 ovarian 15.2% | OVCAR-5 ovarian 26.8% | OVCAR-4 ovarian 28.2% | HS 578T breast 14.7%

O=C1CC(=O)N(c2ccccc2)O1
inactive: EKVX NSCLC 108% | SN12C renal 94.9% | UO-31 renal 61.7% | TK-10 renal 122% | ACHN renal 97.4% | CAKI-1 renal 94.8% | A498 renal 94.6% | CCRF-CEM leukemia 110% | MOLT-4 leukemia 114% | SR leukemia 110% | RPMI-8226 leukemia 105% | OVCAR-8 ovarian 103% | OVCAR-5 ovarian 92.9% | OVCAR-4 ovarian 110% | SK-OV-3 ovarian 98.4% | IGROV1 ovarian 99% | OVCAR-3 ovarian 118% | HS 578T breast 110% | NCI/ADR-RES ovarian 101% | T-47D breast 97.5%

COc1ccc(C2CC(c3cccc(Nc4ccnc5cc(Cl)ccc45)c3)=NN2C=O)cc1 (stereo not given)
active: A498 renal 7.17% | CCRF-CEM leukemia 7.54% | SR leukemia 6.76% | OVCAR-3 ovarian -22.7% | HS 578T breast -3.1% | NCI/ADR-RES ovarian 8.68%
inactive: EKVX NSCLC 39.4% | SN12C renal 37.9% | UO-31 renal 22.8% | TK-10 renal 41.5% | ACHN renal 45.5% | CAKI-1 renal 17.4% | MOLT-4 leukemia 15.8% | RPMI-8226 leukemia 21.5% | OVCAR-8 ovarian 35.1% | OVCAR-5 ovarian 45.3% | OVCAR-4 ovarian 61.7% | SK-OV-3 ovarian 19% | IGROV1 ovarian 32.7% | T-47D breast 43.5%

CCCCCCCCCCCCNc1ncnc2[nH]ncc12
active: SR leukemia 9.74%
inactive: EKVX NSCLC 51.2% | SN12C renal 80.3% | UO-31 renal 77.7% | TK-10 renal 88.2% | ACHN renal 83.4% | CAKI-1 renal 66.2% | A498 renal 50.4% | CCRF-CEM leukemia 68.3% | MOLT-4 leukemia 65.8% | RPMI-8226 leukemia 63% | OVCAR-8 ovarian 77.3% | OVCAR-5 ovarian 90.6% | OVCAR-4 ovarian 77.8% | SK-OV-3 ovarian 105% | IGROV1 ovarian 92.8% | OVCAR-3 ovarian 79.5% | HS 578T breast 92.4% | NCI/ADR-RES ovarian 83.8% | T-47D breast 62.8%

CSc1nc2c(c(=O)n1C)C(c1ccccc1)C1=C(N2)/C(=C/c2ccccc2)CCC1 (stereo not given)
active: SR leukemia -14.2%
inactive: EKVX NSCLC 39.1% | SN12C renal 55.4% | UO-31 renal 34.9% | TK-10 renal 51% | ACHN renal 57.3% | CAKI-1 renal 20.7% | A498 renal 81.4% | CCRF-CEM leukemia 20.6% | MOLT-4 leukemia 27.5% | RPMI-8226 leukemia 39.5% | OVCAR-8 ovarian 63.7% | OVCAR-5 ovarian 113% | OVCAR-4 ovarian 68.3% | SK-OV-3 ovarian 107% | IGROV1 ovarian 47.2% | OVCAR-3 ovarian 52.8% | HS 578T breast 61% | NCI/ADR-RES ovarian 38.3% | T-47D breast 57%

Fc1ccc(-c2nc(Nc3ccc(-c4nc5ccccc5[nH]4)cc3)nc(N3CCOCC3)n2)cc1
active: EKVX NSCLC -91.3% | SN12C renal -79.5% | UO-31 renal -87.6% | TK-10 renal -94.4% | ACHN renal -90.6% | CAKI-1 renal -93.6% | A498 renal -81.5% | CCRF-CEM leukemia -91.5% | MOLT-4 leukemia -91.6% | SR leukemia -83.3% | RPMI-8226 leukemia -73.4% | OVCAR-8 ovarian -73.8% | OVCAR-5 ovarian -74.7% | OVCAR-4 ovarian -73.9% | SK-OV-3 ovarian -89.9% | IGROV1 ovarian -71.2% | OVCAR-3 ovarian -95.6% | HS 578T breast -40.3% | NCI/ADR-RES ovarian -87.5% | T-47D breast -64.8%

N=C(N)/N=C(\CCc1nc2ccccc2[nH]1)c1nc2ccccc2[nH]1
inactive: EKVX NSCLC 92.7% | SN12C renal 85.6% | UO-31 renal 67.6% | TK-10 renal 105% | ACHN renal 92.3% | CAKI-1 renal 93.6% | A498 renal 111% | CCRF-CEM leukemia 99.5% | MOLT-4 leukemia 107% | SR leukemia 83.9% | RPMI-8226 leukemia 105% | OVCAR-8 ovarian 105% | OVCAR-5 ovarian 90% | OVCAR-4 ovarian 107% | SK-OV-3 ovarian 108% | IGROV1 ovarian 114% | OVCAR-3 ovarian 109% | HS 578T breast 99.4% | NCI/ADR-RES ovarian 93.4% | T-47D breast 99.7%

Source: PubChem BioAssay (NCI)
